In PubChem BioAssay (NCI):
This is part of a sample that, as a whole, favours compounds with a hit. Of some 83,000 tested, about 20% had one in any assay.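 Growth was measured after 48 h exposure to one concentration of compound in 96-well plates. Values under 10 count as active.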 Values without a mark were called inactive. The source made the active and inactive calls.

Test system: BT-549 breast
Assay: NCI-60 one-dose screen, 48 h (100 = growth as untreated, 0 = no growth, -100 = all killed)
Conditions: 10 µM unless noted

Row | Structure (SMILES) | growth
1 | CCCCOc1ccc(C(N)Cc2ccccc2)cc1 (stereo not given) | 101%
2 | Nc1c(F)cc(-c2nc3cc(F)ccc3[se]2)cc1F | 78.9%
3 | Nc1ccc(OCCNS(=O)(=O)c2cccc(S(=O)(=O)F)c2)c(Cl)c1 | 95.9%
4 | Cn1cc(-c2csc(-c3cn(CCCCN4CCCCC4)c4ccc(F)cc34)n2)c2cccnc21 | 81.1%
5 | CCCCCCCC(=O)OCC(=O)[C@]1(O)Cc2c(O)c3c(c(O)c2[C@@H](OC2CC(N)C(O)C(C)O2)C1)C(=O)c1c(OC)cccc1C3=O (stereo not given in full) | -84% (active)
6 | CCCCCN(CCCCC)CC(O)c1cc(Cl)ccc1OC (stereo not given) | 79.8%
7 | CC12CC=CCC1CCC1C2CCC2(C)C(c3ccc(=O)oc3)CCC12O (stereo not given) | -65.4% (active)
8 | COC(=O)[C@@H](C)C[C@H](Cc1ccccc1)NC(=O)c1csc([C@@H](C[C@H](C(C)C)N(C)C(=O)[C@@H](NC(=O)CN(C)C)C2CC2)OC(C)=O)n1 | -21.1% (active)
9 | CCCCNC(c1ccc(Cl)cc1)C(O)c1ccc(Cl)cc1 (stereo not given) | 80.6%
10 | C=CCn1cc(C=C2C(=O)N(C)C(=O)N(C)C2=O)c2ccccc21 | 98%
11 | COc1ccc2nc(NC(=O)COc3cc(/C=C\c4cc(OC)c(OC)c(OC)c4)ccc3OC)sc2c1 | 55.4%
12 | O=C1CN=C(c2ccc(Cl)cc2)c2sccc2N1 | 103%
13 | COP(=O)(OC)C(O)c1ccc(Cl)cc1 (stereo not given) | 94.1%
14 | C=CC[Se]C(=O)c1ccccc1OC(C)=O | 28.9%
15 | C[C@]12CCc3sc(-c4ccccc4O)nc3C1=CC[C@@H]1[C@@H]2CC[C@]2(C)C(=O)CC[C@@H]12 | 110%
